This excerpt belongs to a sample that is enriched for hits.
ROMK primary: human ROMK K+ channel modulation, primary screen | Tet-inducible ROMK, thallium flux fluorescence; actives lie on both sides | AID 1918 | 130,000 tested, 2% active | B-score at 10 µM;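 active means signal ratio slope over the read window, or its plate-corrected B-score, at least 3 SD from the plate mean, either direction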;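 further: B-score of the F/F0 ratio slope over 7 to 12 s after thallium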
Target sequence (P48048 whole entry, looked up): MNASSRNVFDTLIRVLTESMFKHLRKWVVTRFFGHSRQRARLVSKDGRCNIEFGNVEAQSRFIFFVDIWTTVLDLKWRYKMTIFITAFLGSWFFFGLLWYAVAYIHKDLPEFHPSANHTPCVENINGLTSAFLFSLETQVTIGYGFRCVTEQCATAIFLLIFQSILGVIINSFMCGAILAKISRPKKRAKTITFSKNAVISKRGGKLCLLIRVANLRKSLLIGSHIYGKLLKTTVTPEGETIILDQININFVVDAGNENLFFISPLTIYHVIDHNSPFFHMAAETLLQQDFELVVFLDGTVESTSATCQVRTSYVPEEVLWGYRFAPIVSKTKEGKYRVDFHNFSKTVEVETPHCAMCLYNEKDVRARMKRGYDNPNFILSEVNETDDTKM
Tb hexokinase: T. brucei hexokinase 1 inhibition | recombinant TbHK1, G6PDH-coupled NADH A340 | inhibition, % at 10 µM | 220,000 tested, 0.11% active;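 active means inhibition of 50% or more in the single-dose primary screen; inactive means inhibition below 50%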
Insulin prom up: MIN6 insulin promoter up-regulation; MIN6 insulin promoter-GFP reporter, high-content imaging; active compounds read high; z-score at 5 µM; 190,000 tested, 0.3% active; AID 1625;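 active means z-score above 3 at 5 µM with at least 500 cells counted in the well; inconclusive means wells under 500 cells, flagged as cytotoxic or low count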
HSV augment: increases HSV replication in cells; 220,000 tested, 0.005% active; HSV replication augmentation in cells, fold increase; maximum fold increase; AID 1956; in the data active means maximum fold increase above about 1.5; inconclusive means no clear call, values can overlap the other calls; tested in PC3 cells
INS promoter inh: TRM-6 insulin promoter activity inhibition; 130,000 tested, 0.9% active; inhibition, % at 2 µM; TRM-6 cells (human fetal islet line), insulin promoter-eGFP reporter, imaging; reporter expression induced with tamoxifen;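 active means inhibition above the mean plus 3 SD, with well images judged a real hit on visual review, cut at about 60% in these data, passing the limit was not always enough; inconclusive means inhibition over the cutoff but images rejected on review; inactive means inhibition not above the cutoff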
ROMK retest: confirmation of human ROMK potassium channel modulators. shares compounds with ROMK primary. ROMK thallium flux, fluorescence ratio; active compounds read low. 3,000 tested, 54% active. normalized thallium flux (F/F0 slope) at 10 µM. AID 1917;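 active means Flux at 10 µM at least 3 SD below or above vehicle control mean in one or both replicates; inconclusive means no clear call, values can overlap the other calls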
An asterisk follows results filed as active; i = inactive; ? = inconclusive; / = no result shown.

SMILES	ROMK primary	Tb hexokinase	Insulin prom up	HSV augment	INS promoter inh	ROMK retest
Cc1noc(C)c1CSCC(=O)N1CCN(c2ccc([N+](=O)[O-])cc2)CC1	-4.3*	-18	-0.96	i	23	0.042*
Cc1ccc(-n2c(Cl)c(Cl)nc(Cl)c2=O)cc1	-4.7*	-9	?	i	-233	0.047*
Cc1cccc(C(=O)Nc2ccc(C(=O)/C=C/c3cccnc3)cc2)c1	-2.4*	-1	-0.87	i	-26	?
C1CN(c2nc3nonc3nc2N2C[C@H]3CC[C@H]2C3)CCS1	1.4*	-20	0.67	i	/	0.075
CCN1/C(=C/c2ccc3cc(C)cc(C)c3[n+]2CC)Sc2cc(C)ccc21	-5.2*	20	?	/	-413	0.045*
COc1ccc(N(C(=O)/C=C/C(=O)Nc2cc(C)on2)C(C(=O)NC2CCCC2)c2ccccc2C)cc1 (stereo not given)	-6.4*	40	-0.42	i	32	0.057*
Cc1cc(C)n(-c2ccc(C(=O)Nc3ccc(C)c(S(=O)(=O)N4CCOCC4)c3)cc2)n1	/	-7	0.41	i	/	/
Brc1ccc(N=C(c2ccccc2)c2ccncc2)cc1	0.0077	5	/	i	-18	/
CCSc1nc2sc3c(c2c2nnc(SCC(=O)NCc4ccco4)n12)CCCC3	0.83	-10	/	i	36	0.082
O=C(NCCN1CCCCCC1)C1CCCN1S(=O)(=O)c1cccc2nsnc12 (stereo not given)	-0.26	-8	0.28	i	/	/
COc1ccc(C=O)cc1Cn1ccnc1C	-7.2*	-2	1.3	i	/	0.079
Cn1cnnc1SCC(=O)c1cc2ccccc2oc1=O	/	-3	-0.75	i	30	/
CCCCC(=O)Nc1ccccc1CC	1.7	8	-0.18	i	/	/
COc1ccccc1-c1cc(C(=O)N2CCN(c3ccccc3OC)CC2)no1	3.3*	-12	-0.9	i	/	0.085
CCCn1c(O)c(C=Nc2ccccc2)sc1=S	-1	-2	-0.52	i	/	/
N#C/C(=C\c1ccccc1)c1nc2ncccc2[nH]1	-2.5*	-40	-0.42	i	/	0.053*
O=C(CNCCc1ccccc1)N1CCc2ccccc2C1	0.17	1	-1.1	i	-33	/
CC(C)c1cc(=O)oc2c3c4c(cc12)CCCN4CCC3	/	-19	/	?	/	0.054*
COc1cccc(Oc2nccc(N(C)C)c2C#N)c1	/	-7	-0.65	i	/	/
O=C1NC(c2ccc3c(c2)OCO3)Nc2ccccc21 (stereo not given)	2.2*	-6	0.05	i	7	0.085
CCOC(=O)c1csc(NC(=O)c2cc(=O)c3ccccc3o2)n1	0.8	-9	-0.3	i	/	/
Cc1ccc(-c2csc3nc[nH]c(=S)c23)cc1C	/	-6	0.01	i	/	/
CCN(CC)S(=O)(=O)c1ccc(C(=O)OCn2c(SC)nnc(C)c2=O)cc1	-0.36	-2	?	i	25	/
CC(C)C[C@H](N)c1cn([C@@H](CCCCN)C(=O)N2CCNCC2)nn1	/	-4	-0.43	i	/	/
N#CC1=C(N)C(C#N)(C#N)[C@H](c2ccncc2)[C@H]2CC3(CC=C12)OCCO3	-3.8*	10	-0.64	i	-24	?
SMILES	ROMK primary	Tb hexokinase	Insulin prom up	HSV augment	INS promoter inh	ROMK retest
CCc1nc(SCC(=O)Nc2ccc(OC)cc2[N+](=O)[O-])n[nH]1	/	3	-0.85	i	/	/
CC(=O)N(NC(=O)c1ccc(C)cc1)C1CC(=O)N(c2ccccc2Cl)C1=O (stereo not given)	-0.17	-2	-0.04	i	/	/
N/C(=N/O)c1ccccc1N1CCC(Cc2ccccc2)CC1	-4.5*	-5	0.05	i	/	0.074
COc1cc(-c2nnc3sc(Cc4ccccc4)nn23)cc(OC)c1OC	-0.45	2	-1.1	i	/	/
CCCN1Cc2cccc(C(=O)N3CCN(c4cc(Cl)ccc4C)CC3)c2C1=O	/	-3	0.06	i	/	?
C[C@]12CCC(O)CC1CCC1C2CC[C@]2(C)C(c3cc(C(F)(F)F)n[nH]3)CCC12 (stereo not given in full)	-0.36	-10	-0.76	i	/	/
COCCOC(=O)c1[nH]c2c(c1C)C(=O)CC(c1cccs1)C2 (stereo not given)	1.1	-2	0.49	i	-154	/
CCOC(=O)C1CCN(C(=O)COc2cc(C)c(Br)cc2C)CC1	-4.9*	-8	1.3	i	38	0.058*

Screens: PubChem, several laboratories
